Screens deposited in PubChem BioAssay by Broad Institute.
GSIS activator – primary screen for activators of insulin secretion dependent on glucose, INS-1E cells, GLuc reporter luminescence | INS-1E GLuc reporter insulin secretion, 2-3 h | activation, % at 16.6 µM | actives 0.61% (n = 370,000) | AID 743287;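 active = lowest replicate activation of at least 40%, so every replicate reaches that level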
AF4-AF9 inh – MLL-AF4/AF9 protein interaction inhibition; AID 651704; inhibition, % at 10 µM; AlphaScreen, biotin-AF4 peptide binding to FLAG-AF9; actives 0.47% (n = 350,000); P42568;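 active = every replicate reaching a set inhibition limit, whatever the replicate mean, cut at about 25% in these data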
ERAP1 inh – inhibitors of human ERAP1 aminopeptidase; Q9NZ08; recombinant ERAP1, Leu-AMC fluorescence, 60 min; inhibition, % at 10.7 µM; actives 0.15% (n = 340,000);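 active = mean replicate inhibition of at least 30%, or all replicates individually reaching that 30% level; inactive = mean below 30% and not every replicate reaching it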
RAD54 branch – RAD54 (human) branch migration inhibition; inhibition, % at 10.4 µM; RAD54 Holliday junction branch migration, FAM/BHQ fluorescence; actives 0.14% (n = 360,000);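 active = mean normalized replicate activity at least 40 and at least half of replicates scoring 40 or more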;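 note: inhibitors cause a drop in the FAM fluorescence signal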
Target sequence (Q92698 whole entry, looked up): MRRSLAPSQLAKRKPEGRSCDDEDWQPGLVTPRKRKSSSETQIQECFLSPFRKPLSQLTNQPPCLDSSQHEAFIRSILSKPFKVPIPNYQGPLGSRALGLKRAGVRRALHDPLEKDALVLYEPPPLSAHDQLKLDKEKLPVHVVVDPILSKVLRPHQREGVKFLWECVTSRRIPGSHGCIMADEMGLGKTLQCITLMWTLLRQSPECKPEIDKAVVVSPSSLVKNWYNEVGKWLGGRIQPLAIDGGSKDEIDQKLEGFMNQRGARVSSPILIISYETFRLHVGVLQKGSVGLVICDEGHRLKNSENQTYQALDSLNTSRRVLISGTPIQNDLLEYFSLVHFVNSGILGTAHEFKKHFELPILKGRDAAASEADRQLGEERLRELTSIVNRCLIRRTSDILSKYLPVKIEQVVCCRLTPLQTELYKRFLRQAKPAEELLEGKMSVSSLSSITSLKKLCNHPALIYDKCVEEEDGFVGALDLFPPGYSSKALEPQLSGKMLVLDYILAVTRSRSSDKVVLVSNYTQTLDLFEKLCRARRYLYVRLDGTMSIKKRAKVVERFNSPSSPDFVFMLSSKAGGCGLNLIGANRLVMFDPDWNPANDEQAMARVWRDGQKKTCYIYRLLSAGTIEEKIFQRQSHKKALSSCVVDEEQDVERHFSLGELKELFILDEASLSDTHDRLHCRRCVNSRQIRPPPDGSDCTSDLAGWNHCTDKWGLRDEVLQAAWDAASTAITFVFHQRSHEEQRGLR
RAD52 anneal inh – blocks human RAD52 DNA annealing; P43351; recombinant RAD52 DNA annealing, FRET fluorescence; inhibition, % at 18.7 µM; actives 0.46% (n = 360,000); AID 651710;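 active = every replicate showing at least 50% inhibition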
PGC1a acetyl inh – modulators of PGC1a acetylation. U2OS PGC1a acetylation, AlphaScreen anti-acetyl-lysine; with virally co-expressed GCN5 acetyltransferase. inhibition, % at 15.6 µM. actives 0.17% (n = 350,000);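 active = every replicate shows inhibition of at least 40%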
Each line names hits and unclear results; the compound was inactive in the other large screens; ! = a repeat was not active. The list is not random: actives were taken first. Their share in the collection is about 1.4%.

COc1cc(CN2CCN(Cc3ccccc3C(F)(F)F)CC2)cc(OC)c1OC	PGC1a acetyl inh 63
O=C(Nc1ccc(Cl)cc1)N[C@@H]1CC[C@@H](CCNS(=O)(=O)c2ccccc2F)O[C@H]1CO	none
CC(C)NC(=O)N[C@H]1C[C@@H]2O[C@@H](CO)CC[C@@H]2O[C@@H]1CCc1ccc(-c2ccccc2F)cc1	AF4-AF9 inh 33 (no result: GSIS activator, RAD54 branch)
CCOC(=O)c1nc(SC)n(C)c1C(=O)OCC	GSIS activator 54 (no result: PGC1a acetyl inh)
C/C=C/c1ccc2c(c1)O[C@H](CN(C)C(=O)C1CCC1)[C@@H](C)CN([C@H](C)CO)S2(=O)=O	none (no result: AF4-AF9 inh, ERAP1 inh, RAD54 branch, RAD52 anneal inh)
CCOC(=O)c1c(-c2ccc(C)o2)csc1NC(=O)COC(=O)c1ccc(NC(N)=O)cc1	GSIS activator 49.6 (no result: AF4-AF9 inh, ERAP1 inh, RAD52 anneal inh)
CC1=[N+](C)c2c(ccc3cccnc23)C1(C)C	AF4-AF9 inh 29 (no result: RAD54 branch)
O=C(Nc1cc(F)ccc1F)N1[C@@H]2CNC[C@H]1C2c1ccc(-c2ccc(F)cc2)cc1 (stereo partly drawn)	RAD52 anneal inh 58! (no result: RAD54 branch)
N#Cc1ccc(NC(=S)/N=C(\N)c2ccccc2)cc1	none
CCCCCCCCn1ccc(=N)cc1	none
COc1ccc(/C=C2/C(=O)OCc3cc(OC)c(OC)cc32)cc1	GSIS activator 113 (no result: AF4-AF9 inh, ERAP1 inh, RAD54 branch, RAD52 anneal inh, PGC1a acetyl inh)
CO[C@@H]1CN(C)C(=O)c2ccc(NC(=O)C3CCCC3)cc2OC[C@H](C)N(CCC(F)(F)F)C[C@@H]1C	none (no result: GSIS activator)
Fc1cccc(CN2[C@@H]3CNC[C@H]2C3c2ccc(-c3cccc(F)c3)cc2)c1 (stereo partly drawn)	RAD52 anneal inh 50.9! (no result: RAD54 branch)
COc1ccc2nc(C)cc(N/N=C/c3cccc(OC)c3O)c2c1	AF4-AF9 inh 25, RAD54 branch 108
CCNc1nc(NCC)nc(Nn2cnnc2)n1	GSIS activator 56
COCC(=O)N1CC2(C1)CN(Cc1cc(F)ccc1F)[C@H](CO)c1[nH]c3cc(OC)ccc3c12	none (no result: RAD54 branch)
O=C(NCc1n[nH]c(=S)n1-c1ccccc1)c1cccs1	none
COc1ccc(CC(=O)OCn2nnc3ccccc3c2=O)cc1OC	GSIS activator 44 (no result: ERAP1 inh, RAD54 branch)
O=c1oc(-c2cccnc2)nc2ccccc12	none (no result: GSIS activator, AF4-AF9 inh, ERAP1 inh, RAD52 anneal inh)
C#CC(=O)N(c1cc(OC)ccc1OC)C(C(=O)NC1CCCC1)c1cccs1 (stereo not drawn)	PGC1a acetyl inh 88 (no result: GSIS activator, AF4-AF9 inh, ERAP1 inh, RAD52 anneal inh)
Cc1ccc(S(=O)(=O)N2C[C@@H](O)COC[C@H]3O[C@@H](CC(=O)NCC4CCCCC4)CC[C@@H]32)cc1	RAD52 anneal inh 52.7
COc1ccc(C(C)=O)cc1COC(=O)CCC(=O)c1cccs1	GSIS activator 44
O=C(C[C@H]1CC[C@H]2[C@@H](COC[C@H](O)CN2S(=O)(=O)c2ccccc2)O1)NCC1CCCCC1	AF4-AF9 inh 33.4, RAD52 anneal inh 82.8
CCC(=O)N1[C@H](C#N)[C@@H](c2ccccc2-c2ccccc2)[C@@H]1CO	none (no result: RAD54 branch)
COc1ccc(-c2ccc(C3[C@H]4CNC[C@@H]3N4C(=O)Nc3ccc(F)cc3)cc2)cc1 (stereo partly drawn)	none (no result: RAD54 branch)
O=C(CCc1nc2ccccc2c(=O)[nH]1)NNC(=O)c1ccc(Cl)cc1	none
C[C@H](CO)N1C[C@H](C)[C@@H](CN(C)CC2CCCCC2)Oc2ccc(NC(=O)Nc3ccc4c(c3)OCO4)cc2CC1=O	AF4-AF9 inh 26.0
C[C@@H]1CN([C@@H](C)CO)C(=O)c2cc(-c3ccc(C(=O)N(C)C)cc3)cnc2O[C@H]1CN(C)C(=O)CN(C)C	none
COc1cccc(-c2ccc(C3[C@H]4CNC[C@@H]3N4S(=O)(=O)c3cccc(Cl)c3)cc2)c1 (stereo partly drawn)	RAD52 anneal inh 53.0 (no result: RAD54 branch)
COc1cc(OC)c2c(-c3ccccc3)cc(C3CCCCC3)nc2c1	GSIS activator 42.4
CCC(=O)N1[C@@H](C#N)[C@H](c2ccccc2-c2ccccc2)[C@@H]1CO	RAD52 anneal inh 71 (no result: RAD54 branch, PGC1a acetyl inh)
C[C@@H]1CN([C@@H](C)CO)C(=O)c2cc(Br)cnc2O[C@H]1CN(C)C(=O)C1CC1	GSIS activator 45.7!
CC(=O)N(C)C[C@@H]1Oc2ccc(N)cc2C(=O)N(C)C[C@H]1C	none (no result: AF4-AF9 inh, ERAP1 inh, RAD54 branch, RAD52 anneal inh, PGC1a acetyl inh)
O=S1(=O)CC(O)C(O)CS1 (stereo not drawn)	ERAP1 inh 65 (no result: RAD54 branch, PGC1a acetyl inh)
COc1ccc(-c2cnc3c(c2)C(=O)N([C@H](C)CO)C[C@@H](C)[C@@H](CN(C)C(=O)Nc2c(C)noc2C)O3)cc1	PGC1a acetyl inh 43.5
Cc1cccc(C(=O)NC(=S)NNC(=O)COc2c(C)cccc2C)c1	GSIS activator 76 (no result: AF4-AF9 inh, ERAP1 inh, RAD54 branch, RAD52 anneal inh, PGC1a acetyl inh)
Cn1cnc(S(=O)(=O)N[C@H]2C=C[C@@H](CC(=O)NCC3CC3)O[C@@H]2CO)c1	none
O=C(Nc1cccc(F)c1)N1[C@@H]2CNC[C@H]1C2c1ccc(-c2ccncc2)cc1 (stereo partly drawn)	none (no result: RAD54 branch)
N#CCSc1nc2ccccc2c(=O)n1CC1CCCC1	GSIS activator 44 (no result: PGC1a acetyl inh)
CCn1c(SCC(=O)Nc2ccc(C)cc2)nc2sc3c(c2c1=O)CCN(C)C3	none
COc1cc(CN2[C@@H]3CNC[C@H]2C3c2ccc(-c3cccc(C)c3)cc2)cc(OC)c1 (stereo partly drawn)	RAD52 anneal inh 58.8 (no result: ERAP1 inh, RAD54 branch)
O=C([C@@H]1[C@@H](CO)[C@@H]2Cn3c(ccc(-c4cccnc4)c3=O)[C@H]1N2CC1CC1)N1CCCCC1	none (no result: PGC1a acetyl inh)
O=C(C[C@@H]1CC[C@H]2[C@@H](COC[C@@H](O)CN2S(=O)(=O)c2ccc(F)cc2)O1)NCC1CCCCC1	AF4-AF9 inh 30.8, RAD52 anneal inh 70.3
CCOC(=O)C(C#N)=C1CCN(Cc2ccccc2)CC1	none
CC(C)C#Cc1ccc([C@H]2[C@H](CO)N3C(=O)CN(C(=O)NC4CCCCC4)C[C@@H]23)cc1	none (no result: AF4-AF9 inh, ERAP1 inh, RAD54 branch, PGC1a acetyl inh)
CN(C(=O)[C@H]1O[C@@H](n2cnc(C(N)=O)n2)[C@H](O)[C@@H]1O)c1ccccc1	GSIS activator 187 (no result: AF4-AF9 inh, RAD54 branch, PGC1a acetyl inh)
CC[C@H](C)[C@H](NC(N)=O)C(=O)NNC(=O)c1ccc(COc2cccc3cccnc23)cc1	AF4-AF9 inh 35
CCOc1ccccc1-n1nnnc1SCC(=O)NC(=O)NCc1ccco1	none (no result: GSIS activator, AF4-AF9 inh, ERAP1 inh, RAD52 anneal inh)
COc1ccc(S(=O)(=O)N2CCC(C(N)=O)(N3CCCCC3)CC2)cc1OC	GSIS activator 71 (no result: PGC1a acetyl inh)
Cc1cccc(-c2ccc(C3[C@H]4CNC[C@@H]3N4C(=O)Nc3ccccc3Cl)cc2)c1 (stereo partly drawn)	none (no result: AF4-AF9 inh, ERAP1 inh, RAD54 branch, RAD52 anneal inh)
COCCN(C(=O)CSc1ncn[nH]1)c1c(N)n(Cc2ccccc2)c(=O)[nH]c1=O	ERAP1 inh 57
C/C=C/c1ccc([C@H]2[C@@H](CO)N3CCCCN(S(=O)(=O)c4ccc(OC)cc4)C[C@H]23)cc1	RAD52 anneal inh 60
CCOc1ccccc1-n1nnnc1SCC(=O)N1CCCC1=O	GSIS activator 51
CCN(C(=O)C12CC3CC(CC(C3)C1)C2)C1CCS(=O)(=O)C1 (stereo not drawn)	GSIS activator 59.4 (no result: PGC1a acetyl inh)
Cc1ccc(S(=O)(=O)N2C[C@@H]3N[C@H](C2)C3c2ccc(-c3cccc(C#N)c3)cc2)cc1 (stereo partly drawn)	RAD52 anneal inh 82! (no result: RAD54 branch)
COc1ccc(NC(=O)N2CCCCN3[C@@H](CO)[C@@H](c4ccc(C#Cc5ccccn5)cc4)[C@@H]3C2)cc1	RAD52 anneal inh 62
